Laboratory results taken from PubChem BioAssay (Tox21).
Values joined by “and” are separate entries in the source; they are usually repeats but may differ in a detail not shown here. Equal entries are not always repeated. Results filed as inconclusive are left out. Entries that show only a call come without a potency. More than one record can exist for a structure, and the calls need not agree. Active and inactive are the calls of the source. Unless noted, the call rests on the fitted dose curve; in most records, active means well fitted curve in the direction sought with a large enough effect in the repeat runs; inconclusive means weak or mixed curves; inactive means no such curve, though single readings can be large; an effect the other way counts as inactive or inconclusive.

Tests used:
[1] = target: Thyrotropin-releasing hormone receptor (Homo sapiens) (UniProt P34981); assay: qHTS assay to identify small molecule agonists of the thyrotropin-releasing hormone receptor (TRHR) signaling pathway (AID 1346891; calls by dose curve; further: series mostly up to about 58 µM)
How it was run: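 TRHR-expressing HEK293 cells were plated 18 h at 37 °C/5% CO2, loaded with calcium dye 2 h at 37 °C, then given compound in DMSO; fluorescence was read kinetically for 3 min at 1 s intervals.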

[2] = Human pregnane X receptor (PXR) small molecule agonists, qHTS cell viability counter screen (AID 1346977); further: nearly all actives have a fitted effect of over 50% in size; further: potency means the concentration at half of the fitted maximal effect
How it was run: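 PXR-Luc HepG2 cells in medium with 5% charcoal-stripped FBS were pre-incubated 5hr, then exposed to compounds for 24hr at 37C. Viability was read in the same wells by CellTiter-Fluor fluorescence, reagent added after 23hr with a 1hr incubation.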

[3] = Caspase-3/7 induction in CHO-K1 cells by small molecules, qHTS cell viability counter screen (AID 1346979); further: nearly all actives have a fitted effect of over 35% in size; further: potency means the concentration at half of the fitted maximal effect
How it was run: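 Wild-type CHO-K1 cells were seeded at 1,500 per well, rested 5hr at 37 C, then exposed to compounds in DMSO. After 16hr, CellTiter-Fluor reagent was added and fluorescence read 1hr later as the viability measure.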

[4] = Caspase-3/7 induction in CHO-K1 cells by small molecules, qHTS assay (AID 1346980); further: nearly all actives have a fitted effect of over 15% in size
How it was run: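 Wild-type cells were seeded at 1,500 per well and settled 5 hr at 37 C, 5% CO2, then exposed to DMSO-dissolved compounds for 17 hr. Caspase-Glo 3/7 reagent was added, and luminescence was read after 30min at room temperature.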

[5] = Caspase-3/7 induction in HepG2 cells by small molecules, qHTS cell viability counter screen (AID 1346981); further: nearly all actives have a fitted effect of over 30% in size; further: potency means the concentration at half of the fitted maximal effect
How it was run: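 Treatment of HepG2 cells with DMSO-delivered compounds ran 16 hr at 37 C following a 5-hr pre-incubation of 2,000 cells/well. CellTiter-Fluor fluorescence, read after 1 hr, served as the viability measure in a qHTS format.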

[6] = target: Nuclear receptor subfamily 1 group I member 2 (Homo sapiens) (UniProt O75469); assay: Human pregnane X receptor (PXR) small molecule agonists, qHTS assay (AID 1346982); further: nearly all actives have a fitted effect of over 35% in size; further: potency means the concentration at half of the fitted maximal effect
How it was run: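 Stable HepG2 line reporting PXR-mediated CYP3A4 expression via luciferase. Treatment: 24 hr with compounds in DMSO at 37 C. Detection: ONE-Glo luminescence.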

[7] = Caspase-3/7 induction in HepG2 cells by small molecules, qHTS assay (AID 1346978); further: nearly all actives have a fitted effect of over 15% in size; further: potency means the concentration at half of the fitted maximal effect
How it was run: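 Wild-type HepG2 cells (2,000/well) were settled 5 h at 37 C, 5% CO2, then exposed to compounds in DMSO for 17 h. Caspase-3/7 activity was read by luminescence 30 min after adding Caspase-Glo 3/7 reagent at room temperature.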

[8] = target: Nuclear receptor subfamily 1 group I member 2 (Rattus norvegicus) (UniProt Q9R1A7); assay: Rat pregnane X receptor (rPXR) activation by small molecules, qHTS assay (AID 1346983); conditions: rPXR luciferase reporter cells, One-Glo luminescence, 24 h; max activation: stronger effect = higher value; further: nearly all actives have a fitted effect of over 20% in size
How it was run: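 Cell-based rPXR luciferase reporter assay, 2,000 cells per well, rested 5hr at 37 C before compound addition in DMSO, then 24 hr at 37 C. One-Glo reagent was added and luminescence read after 30 min at room temperature.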

[9] = target: Nuclear receptor subfamily 1 group I member 2 (Homo sapiens) (UniProt O75469); assay: Human pregnane X receptor (PXR) activation by small molecules, qHTS assay (AID 1346985); further: nearly all actives have a fitted effect of over 40% in size
How it was run: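 DPX-2 cells (HepG2 co-transfected with a PXR response element and a CYP3A4-promoter luciferase construct) were seeded at 2,000 per well, rested 5 hr at 37C, then exposed to DMSO-dissolved compounds for 24 hr. Activation was read as luciferase luminescence.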

[10] = target: Nuclear receptor subfamily 1 group I member 2 (Homo sapiens) (UniProt O75469); assay: CYP3A4 induction through human pregnane X receptor (PXR) by small molecules, qHTS assay (AID 1346984); further: nearly all actives have a fitted effect of over 40% in size
How it was run: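 After 24 h at 37C with compound, DPX-2 cells (HepG2, co-transfected PXR response element and CYP3A4 promoter-luciferase) got 3uM final P450-Glo Luciferin-IPA for 3 h; One-Glo luminescence followed.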

Sequence of Nuclear receptor subfamily 1 group I member 2 (Homo sapiens) (O75469 whole entry, looked up): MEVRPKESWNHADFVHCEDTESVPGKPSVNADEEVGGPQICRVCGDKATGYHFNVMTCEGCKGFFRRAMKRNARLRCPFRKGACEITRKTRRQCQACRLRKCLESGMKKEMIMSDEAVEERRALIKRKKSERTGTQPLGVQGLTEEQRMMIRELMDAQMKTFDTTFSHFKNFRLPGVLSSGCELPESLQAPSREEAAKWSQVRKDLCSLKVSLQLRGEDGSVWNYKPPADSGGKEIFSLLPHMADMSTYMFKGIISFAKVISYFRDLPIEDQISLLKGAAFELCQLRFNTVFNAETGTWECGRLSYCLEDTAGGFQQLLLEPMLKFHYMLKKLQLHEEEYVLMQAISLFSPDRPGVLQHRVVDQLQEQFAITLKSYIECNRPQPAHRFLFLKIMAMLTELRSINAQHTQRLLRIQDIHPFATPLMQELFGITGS
Sequence of Thyrotropin-releasing hormone receptor (Homo sapiens) (P34981 whole entry, looked up): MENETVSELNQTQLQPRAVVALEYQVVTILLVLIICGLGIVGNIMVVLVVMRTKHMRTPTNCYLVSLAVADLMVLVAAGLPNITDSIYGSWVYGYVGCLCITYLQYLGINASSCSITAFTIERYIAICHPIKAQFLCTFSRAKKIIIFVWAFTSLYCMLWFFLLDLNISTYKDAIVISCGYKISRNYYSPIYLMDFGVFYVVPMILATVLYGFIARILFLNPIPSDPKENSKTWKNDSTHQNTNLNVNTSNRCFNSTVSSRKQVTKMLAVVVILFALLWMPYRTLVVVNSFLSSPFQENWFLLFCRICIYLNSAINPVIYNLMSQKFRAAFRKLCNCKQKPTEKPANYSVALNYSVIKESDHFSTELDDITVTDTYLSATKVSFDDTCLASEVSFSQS
Sequence of Nuclear receptor subfamily 1 group I member 2 (Rattus norvegicus) (Q9R1A7 whole entry, looked up): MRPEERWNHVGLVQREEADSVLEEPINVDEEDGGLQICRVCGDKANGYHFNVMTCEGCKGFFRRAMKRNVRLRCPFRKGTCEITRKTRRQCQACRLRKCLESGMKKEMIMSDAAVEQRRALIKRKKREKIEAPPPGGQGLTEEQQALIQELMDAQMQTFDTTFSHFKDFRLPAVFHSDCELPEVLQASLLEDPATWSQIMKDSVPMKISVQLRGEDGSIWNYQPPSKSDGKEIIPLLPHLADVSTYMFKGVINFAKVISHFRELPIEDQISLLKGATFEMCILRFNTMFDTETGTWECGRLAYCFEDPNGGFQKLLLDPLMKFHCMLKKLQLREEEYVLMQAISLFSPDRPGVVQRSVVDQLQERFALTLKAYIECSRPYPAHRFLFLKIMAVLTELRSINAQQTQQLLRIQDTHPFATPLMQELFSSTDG

Cc1ccc(C(=O)c2cc(O)c(O)c([N+](=O)[O-])c2)cc1
Potency [1]: inactive
Potency [2]: 21.7 µM (active)
Potency [3]: 43.3 µM (active)
Potency [4]: inactive
Potency [5]: 43.3 µM (active)

CCCCC(CC)COP(=O)(OCC(CC)CCCC)OCC(CC)CCCC (stereo unspecified)
Potency [1]: inactive
Potency [2]: inactive
Potency [3]: inactive
Potency [4]: inactive
Potency [5]: inactive
Potency [6]: inactive and 4.86 µM (active)

O=C(/C=C/c1ccccc1)OCc1ccccc1
Potency [1]: inactive
Potency [2]: inactive
Potency [7]: inactive
Potency [3]: inactive
Potency [4]: inactive
Potency [5]: inactive
Potency [6]: inactive
max activation [8]: -0.887% (inactive)
Potency [9]: inactive

O=P(O)(O)O
Potency [1]: inactive
Potency [2]: inactive
Potency [7]: inactive
Potency [3]: inactive
Potency [4]: inactive
Potency [5]: inactive
max activation [8]: -4.8% (inactive)

O=C(/C=C/C=C/c1ccc2c(c1)OCO2)N1CCCCC1
Potency [1]: inactive
Potency [2]: inactive
Potency [7]: inactive
Potency [4]: inactive
Potency [5]: inactive
Potency [6]: 10.9 µM (active)

CNCCCC12CCC(c3ccccc31)c1ccccc12
Potency [1]: inactive
Potency [2]: 27.3 µM (active)
Potency [7]: 27.3 µM (active)
Potency [3]: 61.1 µM (active) and inactive
Potency [4]: inactive
Potency [5]: 61.1 µM (active)

COC(C)COC(C)COC(C)CO (stereo unspecified)
Potency [1]: inactive
Potency [2]: inactive
Potency [3]: inactive
Potency [4]: inactive
Potency [5]: inactive
Potency [6]: inactive

C=C(C)C(=O)OCCOC(=O)C(=C)C
Potency [1]: inactive
Potency [2]: inactive
Potency [7]: inactive
Potency [3]: inactive
Potency [4]: inactive
Potency [5]: inactive
Potency [6]: inactive

COC(=O)CCC(=O)OC
Potency [1]: inactive
Potency [2]: inactive
Potency [7]: inactive
Potency [3]: inactive
Potency [4]: inactive
Potency [5]: inactive
Potency [6]: 56 µM (active) and inactive

COc1cccc2c1C(=O)c1c(O)c3c(c(O)c1C2=O)C[C@@](O)(C(=O)CO)C[C@@H]3O[C@H]1C[C@H](N)[C@H](O)[C@H](C)O1
Potency [1]: inactive
Potency [2]: 1.72 µM (active) and 6.68 µM (active)
Potency [7]: 5.96 µM (active)
Potency [3]: 9.67 µM (active) and 21.1 µM (active)
Potency [4]: inactive
Potency [5]: 3.85 µM (active) and 11.9 µM (active)
Potency [6]: inactive
max activation [8]: -0.0344% (inactive) and 3.76% (inactive)
Potency [10]: inactive
Potency [9]: inactive

O=C(O)c1ccccc1Nc1cccc(C(F)(F)F)c1
Potency [1]: inactive
Potency [2]: inactive
Potency [7]: inactive
Potency [3]: inactive
Potency [4]: inactive
Potency [5]: inactive
Potency [6]: 30.6 µM (active) and inactive

Nc1ccc(Nc2ccccc2)cc1
Potency [1]: inactive
Potency [2]: 30.3 µM (active) and 39.8 µM (active) and 30.6 µM (active)
Potency [3]: 53.9 µM (active) and 43.3 µM (active) and 48.6 µM (active)
Potency [4]: inactive
Potency [5]: 42.8 µM (active) and 34.4 µM (active) and 48.6 µM (active)
Potency [6]: 24.1 µM (active) and 19.3 µM (active) and 34.4 µM (active)

C#C[C@]1(O)CC[C@H]2[C@@H]3CCc4cc(OC)ccc4[C@H]3CC[C@@]21C
Potency [1]: inactive
Potency [2]: inactive
Potency [7]: inactive
Potency [3]: 27.3 µM (active) and 18.8 µM (active)
Potency [4]: inactive
Potency [5]: inactive
Potency [6]: 21.7 µM (active) and 18.8 µM (active)
max activation [8]: 4.03% (inactive)
Potency [10]: inactive

c1ccc2c(c1)Oc1ccccc1S2
Potency [1]: inactive
Potency [2]: inactive
Potency [7]: inactive
Potency [3]: inactive
Potency [4]: inactive
Potency [5]: inactive
Potency [6]: inactive

CCOCCOCCO
Potency [1]: inactive
Potency [2]: inactive
Potency [7]: inactive
Potency [3]: inactive
Potency [4]: inactive
Potency [5]: inactive
Potency [6]: inactive

CCCCc1oc2ccccc2c1C(=O)c1cc(I)c(OCCN(CC)CC)c(I)c1
Potency [1]: inactive
Potency [2]: 43.6 µM (active) and 26.6 µM (active)
Potency [3]: 48.9 µM (active)
Potency [4]: inactive
Potency [5]: 48.9 µM (active)
Potency [6]: 3.09 µM (active) and 4.22 µM (active)

Nc1ccccc1N
Potency [1]: inactive
Potency [3]: inactive and 47.2 µM (active)
Potency [4]: inactive
Potency [5]: 15 µM (active)
Potency [6]: 1.76 µM (active) and 7.7 µM (active)

CC(C)(C)NC(=O)[C@H]1CC[C@H]2[C@@H]3CC[C@H]4NC(=O)C=C[C@]4(C)[C@H]3CC[C@]12C
Potency [1]: inactive
Potency [2]: inactive
Potency [3]: inactive
Potency [4]: inactive
Potency [5]: inactive
Potency [6]: 48.6 µM (active)
max activation [8]: -2.95% (inactive)
Potency [10]: inactive
Potency [9]: inactive

CCCCNS(=O)(=O)c1ccccc1
Potency [1]: inactive
Potency [7]: inactive
Potency [3]: inactive
Potency [4]: inactive
Potency [5]: inactive

O=C(COc1ccc(Cl)cc1)N1CCN(Cc2ccc3c(c2)OCO3)CC1
Potency [1]: inactive
Potency [7]: inactive
Potency [3]: inactive
Potency [4]: inactive
Potency [5]: inactive
Potency [6]: 34.4 µM (active) and inactive
max activation [8]: 0.0978% (inactive)
Potency [10]: inactive
Potency [9]: inactive

Brc1cc(Oc2cc(Br)c(Br)c(Br)c2Br)c(Br)c(Br)c1Br
Potency [1]: inactive
Potency [2]: inactive
Potency [3]: inactive
Potency [4]: inactive
Potency [5]: inactive
Potency [6]: 9.73 µM (active)

c1ccncc1
Potency [1]: inactive
Potency [2]: inactive
Potency [3]: inactive
Potency [4]: inactive
Potency [5]: inactive
Potency [6]: inactive

CN(C)c1nc(N(C)C)nc(N(C)C)n1
Potency [1]: inactive
Potency [3]: inactive
Potency [4]: inactive
Potency [5]: inactive

C=CC(C)(CCC=C(C)C)OC(C)=O (stereo unspecified)
Potency [1]: inactive
Potency [3]: inactive
Potency [4]: inactive
Potency [5]: inactive
Potency [6]: inactive

CN(C)C(=N)N=C(N)N
Potency [1]: inactive
Potency [7]: inactive
Potency [3]: inactive
Potency [4]: inactive
Potency [5]: inactive
max activation [8]: -2.9% (inactive)
